# Measured values from PubChem BioAssay AID430 (Sanford-Burnham Center for Chemical Genomics, 2006).
# Among all 63,000 compounds or so, about 1,100 (1.7%) were called active. Rule as the data show it: active = cytotoxicity above about 50%; inactive = the rest. The sample as a whole holds a higher share of actives than the screen did. Potency and affinity values are given separately.
# Assay: HPDE-C7 pancreatic duct cell viability loss – fluorescence, HTS (AID 430);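 also: cells exposed to compound for 48 hours before viability readout; 0% = vehicle and 100% = reference cytotoxic drug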
# Settings: HPDE-C7 pancreatic duct cells viability, at 10 µM, stronger effect = higher value
row,Structure (SMILES),cytotoxicity
1,Cc1cc(N2CCN(C(=O)c3ccco3)CC2)n2nc(C)c(-c3ccc(Cl)cc3)c2n1,14.2% (inactive)
2,O=C(NCc1ccco1)c1ccc(S(=O)(=O)N2CCCc3ccccc32)cc1,-2.8% (inactive)
3,N#CC(C(=O)NCc1ccccc1)c1nc2ccccc2nc1N1CCCC1 (stereo unspecified),-2% (inactive)
4,CCC(=O)Nc1ccc(F)c(Cl)c1,-11.3% (inactive)
5,O=C(NC1CC2CCCC(C1)N2S(=O)(=O)c1ccccc1)c1ccccc1 (stereo unspecified),-1.3% (inactive)
6,CCOC(=O)CSC1=C(C#N)C(c2ccc(C)o2)CC(=O)N1 (stereo unspecified),68.5% (active)
7,CCOC(=O)c1c(N)sn(-c2ccccc2)c1=S,-2% (inactive)
8,Cc1cc(C)n(-c2ccc(C(=O)Nc3ccccc3N3CCOCC3)cc2)n1,-4.1% (inactive)
9,CCCSc1nnc(NC(=O)Nc2ccccc2)s1,6.3% (inactive)
10,CCOc1ccccc1C(=O)N1CCN(c2cccc(Cl)c2)CC1,62.2% (active)
11,CCCSC1=N/C(=C\C=C\c2ccco2)C(=O)S1,61.6% (active)
12,COc1ccccc1NC(=O)N(Cc1ccco1)Cc1cc2cc(C)cc(C)c2[nH]c1=O,59.5% (active)
13,COc1ccccc1CN1C(=O)CCC1(C)C(=O)NC1CCCCCC1 (stereo unspecified),-12.9% (inactive)
14,COc1ccc2nc(NCCO)[nH]c2c1,-13.5% (inactive)
15,COc1ccc(OC)c(-c2cc(C(=O)Nc3cc(C)n(Cc4ccc(Cl)cc4)n3)no2)c1,62.5% (active)
16,CCOCCCN(Cc1cc2cc(C)cc(C)c2[nH]c1=O)C(=O)N(CC)CC,-8.9% (inactive)
17,Cc1ccc2nc(NCc3ccccc3)[nH]c2c1,70.4% (active)
18,CCOC(=O)c1c(C)[nH]c(C(=O)OCC(=O)N2CCc3ccccc32)c1C,-15.4% (inactive)
19,CC(NC(=O)Nc1nccs1)(C(F)(F)F)C(F)(F)F,-4.1% (inactive)
20,COC(=O)c1ccccc1NC(=O)CN1CCN(C(=O)c2ccco2)CC1,4.2% (inactive)
21,CCOc1cc(C#N)c(NC(=O)c2cccnc2)cc1OCC,51.5% (active)

row,Structure (SMILES),cytotoxicity
1,O=C(c1cc(Cl)ccc1Cl)N1CCN(c2ccccn2)CC1,5.9% (inactive)
2,CCOC(=O)CSc1nc2cc(C(=O)N3CCC(C(N)=O)CC3)ccc2c(=O)n1-c1ccccc1,-8.3% (inactive)
3,O=S(=O)(Nc1nc2ccccc2nc1NCCO)c1cccc(Cl)c1,12.5% (inactive)
4,N#Cc1c(NC(=O)CSc2nnc(-c3ccncc3)n2CC2CCCO2)sc2c1CCCC2 (stereo unspecified),4.8% (inactive)
5,O=C(CCn1c(=O)oc2ccccc21)N1CCN(c2ccccc2Cl)CC1,56.7% (active)
6,O=C(Nc1ccc(-c2noc(CCc3ccccc3)n2)cc1)c1ccco1,6.6% (inactive)
7,O=C(CN1C(=O)c2ccccc2S1(=O)=O)Nc1ccc(S(=O)(=O)N2CCCCC2)cc1,-22% (inactive)
8,COc1ccc(C(=O)Nc2nc3ccccc3[nH]2)cc1OC,-5.6% (inactive)
9,CCOC(=O)N1CCN(Cc2cc(=O)oc3ccc4ccccc4c23)CC1,14.3% (inactive)
10,CC1CCN(S(=O)(=O)c2ccc(NC(=O)c3cccs3)cc2)CC1,19.6% (inactive)
11,COc1ccc(S(=O)(=O)Cc2ccc(C(=O)N3CCN(c4ccccc4F)CC3)o2)cc1,-21.7% (inactive)
12,CC1(C)Cc2noc(N)c2C(C)(C)N1OC(=O)c1ccccc1,-5.7% (inactive)
13,O=C(Cc1cccs1)N1CCCC(c2nc3c(nnn3Cc3ccc(F)cc3)c(=O)[nH]2)C1 (stereo unspecified),3.7% (inactive)
14,COc1ccc(CCNC(=O)CN2C(=O)c3ccccc3S2(=O)=O)cc1OC,0.7% (inactive)
15,COc1ccccc1C(=O)N1CCN(C(=O)COc2cccc(C)c2)CC1,-7.6% (inactive)
16,CCOC(=O)c1ccc(Oc2nc(NC)nc(SC)n2)cc1,-15.9% (inactive)
17,CCN1CCN(c2ncc(C(=O)Nc3ccccc3C(=O)OC)c3ccccc23)CC1,25.8% (inactive)
18,O=C1c2ccccc2NC(c2ccccn2)N1c1ccc(Cl)cc1 (stereo unspecified),-4.1% (inactive)
19,CCCCOc1ccc(OCCCC)c2c1NC1(N2)C(=O)N(C(C)=O)c2ccccc21,69.8% (active)
20,Cc1ccc(O)c(-c2cc(C(=O)Nc3ccc(S(=O)(=O)N4CC(C)OC(C)C4)cc3)[nH]n2)c1 (stereo unspecified),-29.9% (inactive)
21,O=C(Cn1c(=O)n(-c2cccc(Cl)c2)c(=O)n1CC(=O)N1CCCCC1)N1CCCCC1,1% (inactive)

row,Structure (SMILES),cytotoxicity
1,Cc1cccc(-c2nnn(CC/C(N)=N/O)n2)c1,2.8% (inactive)
2,Cc1ccc2c(c1)C(c1ccc(F)cc1)N(C(=O)C1CC1)CC(=O)N2 (stereo unspecified),-2% (inactive)
3,CCCCN(C(=O)NC(=O)Nc1ccccc1OC)S(C)(=O)=O,-3.1% (inactive)
4,Cc1noc(C)c1CSCC(=O)OCC(=O)Nc1sccc1C#N,6.1% (inactive)
5,COc1ccc2nc(Nc3nc(C)c(CCC(C)C)c(=O)[nH]3)nc(C)c2c1,6.2% (inactive)
6,CCC(NC(=O)Nc1nccs1)(C(F)(F)F)C(F)(F)F,-7% (inactive)
7,O=C(CCN1CCN(c2ccccc2F)CC1)Nc1ccccc1F,-8.5% (inactive)
8,O=C(c1ccc2c(=O)n(-c3ccccc3)c(=O)[nH]c2c1)N1CCCCC1,-2.4% (inactive)
9,CCC(C)NC(=O)NC1C(NC(=O)NC(C)CC)N(C)C(=O)N1C (stereo unspecified),-7.6% (inactive)
10,Cc1nnc(Sc2nc(Sc3nnc(C)s3)nc(N3CCN(C)CC3)n2)s1,81.3% (active)
11,COc1cc(C(=O)NCc2nnc(SCC(=O)N3CCC(C)CC3)o2)cc(OC)c1OC,-2.5% (inactive)
12,CCN(CC)CCCN(Cc1cc2cc3c(cc2[nH]c1=O)OCCO3)C(=O)Nc1ccc(F)cc1,0.9% (inactive)
13,O=C(Nc1cc(Cl)ccc1O)c1cc2n(n1)C(C(F)(F)F)CC(c1ccc3c(c1)OCO3)N2 (stereo unspecified),-8.7% (inactive)
14,CCCCN(Cc1ccccc1)C(=O)C1CCCN(S(=O)(=O)c2cnc[nH]2)C1 (stereo unspecified),6% (inactive)
15,CCCCOCCCNC(=O)Cc1cccs1,-16.7% (inactive)
16,CC(=O)Nc1cc(C(F)(F)F)ccc1N1CCOCC1,14.9% (inactive)
17,COc1ccc(CNc2oc(COc3ccccc3)nc2C#N)cc1,0.5% (inactive)
18,Cc1cccc(OCCCC(=O)Nc2ccc3c(c2)OCO3)c1,34% (inactive)
19,CCSc1nsc(SCC)c1C(N)=O,-6.7% (inactive)
